Screening results: PubChem BioAssay, National Center for Advancing Translational Sciences (NCATS)
FMDV antiviral: blocks foot and mouth disease virus; Potency, µM (series often up to 57.9 µM), most hits filed as inhibitors; FMDV antiviral cell-based qHTS; 410,000 compounds, 1.2% hits; calls by dose curve; tested in HEK293T cells; note: read-out not given here; nearly all actives have a fitted effect of over 45% in size
VACV Venus inh: vaccinia inhibition (Venus reporter). Potency, µM (series often up to 36.5 µM), usual class: inhibitors. 330,000 compounds, 0.46% hits. Vaccinia virus Venus reporter expression, fluorescence; calls by dose curve; tested in A549 cells; note: nearly all actives have a fitted effect of over 30% in size
Vaccinia mCherry: vaccinia inhibition (mCherry reporter); Vaccinia virus mCherry reporter infection, fluorescence; Potency, µM (doses to about 36.5 µM), usual class: inhibitors; 310,000 compounds, 0.63% hits; AID 720579; calls by dose curve; tested in A549 cells; note: nearly all actives have a fitted effect of over 35% in size
LASV entry inh: blocks Lassa virus binding to or entry into cells; Lassa virus pseudotype entry inhibition, cell reporter; Potency, µM (top dose mostly 37.9 µM), hits mostly inhibitors; 300,000 compounds, 1.2% hits; calls by dose curve; tested in HEK293 cells; note: nearly all actives have a fitted effect of over 50% in size
MARV entry inh: inhibitors of Marburg virus binding or cell entry | 300,000 compounds, 1.8% hits | Potency, µM (doses to about 37.8 µM), usual class: inhibitors | Marburg virus pseudotyped entry inhibition, cell reporter; calls by dose curve; tested in HEK293 cells
HCMV antiviral: blocks human cytomegalovirus replication. HFF cells, HCMV-luciferase reporter, 72 h; hits give low values. activity change, negative = inhibition, % at 57.5 µM. 410,000 compounds, 4.5% hits; in the data active = activity change below about -60%; inconclusive = no clear call, values can overlap the other calls; inactive = above about -39%
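Human foreskin fibroblasts infected with luciferase-reporter HCMV at MOI 1 PFU/cell, compounds at two doses. Luciferase measured 72 h post infection; normalized to buffer-only basal and Salinomycin (10uM) controls.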
Numbers stand for hits; . = inactive; ? = inconclusive; / = not tested or not shown; [ ] = another dose, or the depositor's remark. Rows were chosen to be rich in hits. Some 6.5% of all compounds tested hit in one or more screens of this group.

SMILES	FMDV antiviral	VACV Venus inh	Vaccinia mCherry	LASV entry inh	MARV entry inh	HCMV antiviral
CCC1CCCCN1CCCNC(=O)c1ccc2c(c1)N(Cc1ccc(Cl)cc1)C(=O)c1ccccc1S2(=O)=O (stereo not given)	.	.	.	?	?	-106
NC1CCc2ccc([N+](=O)[O-])cc21 (stereo not given)	/	.	.	/	/	/
CC(Oc1ccc(Cl)cc1Cl)c1nc(-c2ccc(NC(=O)c3ccco3)cc2)no1 (stereo not given)	.	/	/	?	?	-92.6
O=c1c(O)c(-c2cc(O)c(O)c(O)c2)oc2cc(O)cc(O)c12	.	.	.	?	22µM	?
Cc1c(Cl)cccc1NC(=O)Nc1nnc(N(C)Cc2ccccc2)s1	.	.	.	.	.	.
CCOc1ccc(NC(=O)C[n+]2ccc(N(C)C)cc2)cc1	.	.	.	.	.	-97.2
COc1ccccc1Cc1c(-c2ccc(F)cc2)nc2c3ccccc3ccn12	/	/	/	/	/	.
Cc1ccc(C2CC(c3cccs3)=NN2C(=O)CCl)cc1 (stereo not given)	18µM	.	?	?	?	-101
CC(=O)N1CN(C2CC(C)(C)NC(C)(C)C2)Cc2c1sc1c2CCCC1	.	.	.	?	?	-63
COC(=O)C[C@H]1c2ccccc2S(=O)(=O)N1c1ccc(N(C)C)cc1	/	.	.	/	/	/
COc1cc(Cn2c3ccc(NC(=O)CCc4ccccc4)cc3c(=O)n2C)ccc1F	.	.	?	/	/	.
CCCNC(=O)C1(C)CCN1C(=O)c1ccccc1CCc1ccccc1 (stereo not given)	.	.	.	/	/	-61.2
O=C(NC(C(=O)N/N=C/c1cc([N+](=O)[O-])ccc1O)c1n[nH]c(=O)c2ccccc12)c1ccccc1 (stereo not given)	.	.	.	.	.	-89.1
COc1cc(C(CC(=O)NCc2ccccc2)N2Cc3ccccc3C2=O)cc(OC)c1OC (stereo not given)	.	.	.	.	/	.
CC(C)(C)c1ccc(C(=O)NNC(=S)NCc2ccco2)cc1	.	.	.	?	?	.
C[C@@H]1CN(Cc2ccc3c(c2)CN(C(=O)c2ccc(Oc4ccccc4)o2)CCO3)C[C@H](C)O1	.	.	.	/	/	/
COc1ccc(O)c(-c2nc(N)nc(N)n2)c1	.	?	?	/	/	.
Cc1nnnn1/C(=C\c1ccccc1)C(=O)OCC(=O)NC(C)(C)C	18µM	.	?	.	6.3µM	.
CCCN(CCC)S(=O)(=O)c1ccc(C(=O)Nc2cccc(-c3nc4ccccc4[nH]3)c2)cc1	?	.	.	?	/	-88.2
O=c1cc(CO)oc(C(Nc2ccccn2)c2ccccc2Cl)c1O (stereo not given)	.	.	.	.	.	.
COc1ccc(NC(=O)CCc2c(C)nc3c(c2C)c(=O)n(C)c(=O)n3C)c(OC)c1	?	.	.	.	.	-76.4
COc1ccc(-c2n[nH]c3c2cnc2ccc(F)cc23)cc1	.	.	.	?	/	.
COc1cc(Nc2ncnc3onc(-c4ccc(Cl)cc4)c23)cc(OC)c1	.	.	.	.	/	.
COc1ccc2c(c1)Cc1sc(NC(=O)c3cccc(C)c3)nc1-2	.	.	.	.	.	-70
Cn1cc(-c2cc3cnc(Nc4cccc(NS(C)(=O)=O)c4)cc3n2Cc2ccccc2)cn1	/	/	/	/	/	-88
SMILES	FMDV antiviral	VACV Venus inh	Vaccinia mCherry	LASV entry inh	MARV entry inh	HCMV antiviral
CNC(=S)NNC(=O)c1ccccc1Br	.	.	.	?	?	.
COc1cc(C(=O)Nc2ccc3oc(-c4ccccc4)nc3c2)cc(OC)c1OC	?	.	.	?	/	-81
O=C(Nc1nc(-c2ccccn2)cs1)c1ccc(Br)s1	.	/	/	?	?	-98.6
CCCC(NC(=S)NCC1CCCO1)C12CC3CC(CC(C3)C1)C2 (stereo not given)	.	.	.	/	/	-92.5
COC(=O)C1=C(c2ccc(F)cc2OCc2ccccc2)C[C@@H]2CC[C@H]1N2C(=O)NCc1ccc(F)cc1	.	.	.	/	/	.
O=C(Nc1nnc(-c2ccc(Cl)cc2)o1)C1CCCCC1	.	.	.	/	/	.
CC(C)(C)c1ccc(CC(=O)N2CCC2(C)C(=O)Nc2cnc3ccccc3c2)cc1 (stereo not given)	20µM	.	.	/	/	?
COc1ccc(C(O)c2ncc(-c3ccccc3)[nH]2)cc1 (stereo not given)	.	.	.	/	/	.
CC(CCN1CCCc2nc(C)c(C)cc21)=NO[C@H](C)c1cn([C@@H]2COC[C@@H]2O)nn1	/	/	/	?	.	/
O=C(O)CCC(NC(=O)c1ccc(Cl)cc1)C(=O)O (stereo not given)	.	.	.	.	.	.
O=C(Nc1ccccc1F)c1ccc([N+](=O)[O-])s1	.	?	.	?	?	?
Cc1ccc(-n2c(SCC(=O)NCC3CCCO3)nc3ccccc3c2=O)cc1 (stereo not given)	.	/	/	/	/	.
Cc1cc(SCc2sc(-c3ccc(C(F)(F)F)c(F)c3)nc2C)ccc1OCC(=O)O	.	/	/	/	/	/
